From PubChem BioAssay
Rows were chosen to be rich in hits. Some 2.7% of all compounds tested hit in one or more screens of this group.
Peg3 promoter: Peg3 promoter-driven luciferase inhibitors, primary screen, cell-based, HeLa, luciferase luminescence; HeLa PEG-Prom luciferase reporter, overnight; inhibition, % at 20 µM; hit rate 1.7% among 360,000; AID 588405, 2011;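 active = inhibition of at least 50% at 20 µM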
Shn3 3UTR inh: reduction of Shn3 3'UTR firefly luciferase signal, primary screen, Schnurri-3 inhibitor project, cell-based, Clone20 osteoblasts, set 2; inhibition, % at 12.5 µM; hit rate 0.52% among 360,000; Clone20 osteoblast Shn3 3'UTR firefly luciferase, 24 h;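 active = mean inhibition of at least 75% with every replicate also reaching 75%; inconclusive = mean inhibition at least 75% but some replicate below; inactive = mean inhibition below 75%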;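 note: 0% = median of neutral control wells and 100% = pilot-screen positive control compound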
HIF-2a block: HIF-2a reporter inhibitors, primary screen, luminescence, 786-0 RCC cells | 786-0 RCC cells HIF-2a reporter, luciferase luminescence, overnight | inhibition, % at 18.8 µM | hit rate 0.72% among 360,000;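 active = inhibition of the luminescence signal of 40% or more relative to plate controls, in a single-dose primary screen at 18.75 µM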
KKLEB cytotox: cytotoxicity in KKLEB CF airway cells, primary screen, cytotoxicity control for CF NF-kB inhibitor project, cell-based, uHTS, fluorescence assay plates; hit rate 0.36% among 360,000; activity change (cytotoxicity), % at 5 µM; KKLEB CF airway cells viability, ATPlite luminescence, overnight; hits give low values; cells stimulated with P. aeruginosa culture filtrate; AID 602141, 2011;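 active = corrected activity change at or below -50% at 5 µM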
MITF TRPM1 inh: inhibitors of MITF-dependent TRPM1 promoter reporter, primary screen, cell-based, SK-MEL-5, single point, luciferase. SK-MEL-5 TRPM1 promoter luciferase, 24 h. inhibition, % at 12.5 µM. hit rate 0.83% among 330,000;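 active = mean inhibition across replicates of 60% or more, whatever share of single replicates reaches that level; inconclusive = some that reach 60%, reason not given; inactive = mean inhibition across replicates below 60%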
CF NFkB inh: inhibitors of PAF-induced NF-kB signaling, primary screen, cell-based, GFP fluorescence, uHTS; KKLEB NF-kB-GFP reporter, GFP fluorescence overnight; inhibition, % at 5 µM; hit rate 0.86% among 360,000;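 active = at least 50% inhibition at 5 µM, scaled per plate between neutral and stimulator controls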;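 note: PAF is a Pseudomonas aeruginosa culture filtrate used as stimulus; plate controls were PAF-stimulated DMSO wells for no effect and unstimulated DMSO wells for full effect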
* marks the source's active call; other numbers are inactive results; ? = inconclusive; · = no result given; ! = not confirmed by another sample.

SMILES | Peg3 promoter | Shn3 3UTR inh | HIF-2a block | KKLEB cytotox | MITF TRPM1 inh | CF NFkB inh
CC(CO)NS(=O)(=O)c1cccc(Cl)c1F (centres undefined) | -3.4 | -31.9 | 11.0 | 8.7 | · | -8.1
O=S(=O)(c1cnc(Cl)c(Br)c1)N1CCc2ccccc21 | 68.9* | 7.9 | 35.6 | 10.3 | 3.2 | -32.1
O=C(Nc1ccc(Br)cc1)c1cccc(-n2cnnn2)c1 | -63.0 | -4.7 | -36.9 | -14.2 | -6.9 | -1.3
Oc1c(CN2CCc3ccccc3C2)cc(Cl)c2cccnc12 | 50.3* | 86.8* | -5.3 | -6.3 | 75.1* | 23.8
COc1cccc(Nc2nc(C(N)COCc3ccccc3)cs2)n1 (centres undefined) | 47.5 | 9.5 | 8.7 | -24.7 | · | 22.7
CC1CCCC(NC(=O)CSC2CCCCC2)C1C (centres undefined) | -30.1 | -11.3 | -63.7 | -1.2 | -32.5 | -10.7
NS(=O)(=O)c1ccc(Cc2ncc(C(F)(F)F)cc2Cl)s1 | 3.5 | 13.8 | 14.0 | -7.1 | 0.7 | 12.5
O=C(NCc1ccc2c(c1)OCO2)c1ccc(NC(=O)C2CCCO2)cc1 (centres undefined) | -14.7 | -11.8 | 4.6 | -3.0 | 6.0 | -5.2
CCCCC1(Cc2ccc([N+](=O)[O-])cc2)C(=O)N(c2ccccc2)N(c2ccccc2)C1=O | 28.0 | 91.9* | 1.9 | -4.0 | 17.5 | -24.6
COc1cccc(NC(=S)NC(=O)/C=C/c2ccc(F)cc2)c1 | 7.9 | -7.6 | -2.6 | -4.5 | -3.6 | -4.0
O=C(Nc1cccc(S(=O)(=O)N2CCCCC2)c1)c1ccc2c(=O)n3c(nc2c1)CCCCC3 | 89.9* | 63.4 | -5.7 | 6.0 | 51.8 | 6.1
Clc1ccc(Nc2ncnc3ccc(Br)cc23)cc1 | 16.0 | 44.3 | 1.1 | -10.0 | 19.4 | 73.0*
Cc1ccc(-c2nnc(SCc3ccc(C#N)cc3)n2Cc2ccco2)cc1 | 34.8 | -27.4 | 38.5 | -8.4 | 14.1 | -27.2
CCOC(=O)c1[nH]c2ccc(OC)cc2c1NC(=O)CN1CCc2ccccc2C1 | 54.8* | · | 7.2 | -16.5 | 14.3 | 20.2
CSCCC1NC(=O)N(C(C)C(=O)Nc2cc(Cl)cc(Cl)c2)C1=O (centres undefined) | 10.4 | 8.5 | 6.1 | -6.9 | 3.3 | -5.5
CC(C)(C)C(C(=O)NC1CCCC1)N1CCN(c2ncccc2C#N)CC1 (centres undefined) | · | · | 8.9 | · | · | ·
CC(O)(c1cccnc1)c1nc(/C=C/c2ccccc2)cs1 (centres undefined) | -24.6 | 9.4 | -96.7 | 3.7 | · | -18.8
CCOc1ccccc1NC(=O)COC(=O)C(Cc1ccccc1)NC(=O)c1ccco1 (centres undefined) | 15.1 | 9.8 | 13.2 | -5.5 | · | 8.4
COc1ccc(N2C(=NC(=O)C3CCCO3)SC3CS(=O)(=O)CC32)cc1 (centres undefined) | 3.7 | -17.1 | 5.0 | 5.5 | -14.1 | 9.9
CCOCCCNC(=O)/C(C#N)=C/c1ccc([N+](=O)[O-])o1 | 101.0* | 97.7* | 34.0 | 9.0 | 61.4* | -6.2
O=C(O)CCC(=O)Nc1ccc(C(=O)OC2CCCCC2)cc1 | 9.3 | 4.1 | 52.5* | 12.9 | 7.5 | 3.1
COc1cccc2sc(N(CCCN(C)C)C(=O)c3ccc(S(=O)(=O)N4CCc5ccccc5C4)cc3)nc12 | 85.3* | 15.4 | 13.3 | -15.9 | 46.5 | 26.5
O=c1[nH]c(=O)n(Cc2ccccc2)c2nc(-c3ccc(Oc4ccc(F)cc4)c([N+](=O)[O-])c3)n(CCO)c12 | 63.1* | 3.3 | 20.5 | -2.9 | 0.2 | -22.2
CC(=NNC(=S)N1CC2CCC(CC2)C1)c1ccncn1 | 99.7* | 88.4* | -137.3 | -21.3 | 77.5* | 32.8
Cc1cccc(C)c1NC(=O)CSc1nc(C)c(CC(=O)c2ccc(Br)cc2)c(C)c1C#N | 60.0* | 1.0 | 13.0 | -1.9 | 40.1 | 1.5
SMILES | Peg3 promoter | Shn3 3UTR inh | HIF-2a block | KKLEB cytotox | MITF TRPM1 inh | CF NFkB inh
CCCN(C(=O)COC(=O)Cn1c(=O)oc2ccccc21)c1c(N)n(Cc2ccccc2)c(=O)[nH]c1=O | 4.1 | 5.6 | 6.0 | 8.0 | 8.9 | -57.0
COc1ccccc1/C=C/CN1CCC(n2nccc2NC(=O)CCc2ccccc2)CC1 | 15.5 | 86.3* | 7.3 | -3.8 | 2.4 | -8.1
Nc1nc(N)nc(-c2ccccc2O)n1 | -77.8 | -17.3 | -58.1 | 5.4 | -5.4 | 16.0
N#Cc1ccsc1NC(=O)c1cccc([N+](=O)[O-])c1 | -38.5 | 19.1 | -15.2 | -5.6 | -7.5 | 15.7
CC(=O)c1c(C)[nH]c(C(=O)COC(=O)CN2C(=O)C3CCCCC3C2=O)c1C (centres undefined) | -5.3 | -2.8 | 0.5 | -12.5 | 9.7 | 9.5
OC1c2c(F)cccc2N=C2CCCCCN21 (centres undefined) | 2.3 | 10.9 | -2.9 | -2.2 | · | -5.9
CC1(C)CC(=O)N(c2cc(Cl)ccc2Cl)C(=O)C1 | 11.1 | -6.1 | 17.6 | -2.1 | 0.9 | -20.1
COCCNC(=O)C1(C)Cc2c(-c3ccc4c(c3)OCO4)ccnc2O1 (centres undefined) | 25.3 | -5.5 | 11.3 | 6.4 | · | -0.9
Cc1nc2sc(-c3ccccc3)cc2c(=O)n1N | 58.0* | · | 12.9 | -10.9 | 45.1 | -38.3
COc1ccc(-c2nn(-c3ccccc3)cc2/C=C/C(=O)N2CCN(c3ccccn3)CC2)cc1 | 52.0* | 15.5 | -9.0 | -14.9 | -0.4 | 38.4
Cn1c(/C(C#N)=C/c2ccc(-c3ccc(S(N)(=O)=O)cc3)o2)nc2ccccc21 | 71.8* | 28.3 | -9.7 | -6.2 | 57.1 | -147.6
Cc1ccc(Cl)cc1N1CCN(C(=O)c2cc3c(=O)[nH]c4ccccc4c3n2C)CC1 | 56.4* | 7.9 | 0.7 | -13.7 | 64.3* | 27.4
CN(C)CCOc1ccc(/C(=C(/CCCl)c2ccccc2)c2ccccc2)cc1 | 73.9* | -0.7 | -8.3 | 1.4 | 1.2 | 20.8
Cc1c(Cl)cccc1NC(=S)/C(=C(\[O-])c1ccc(Cl)s1)[n+]1ccccc1 | 58.1* | 2.3 | -9.7 | 9.0 | 19.9 | -7.1
COc1ccc(/C=C2\SC(=S)N(CCC(=O)NC3C=CS(=O)(=O)C3)C2=O)cc1 (centres undefined) | -47.1 | -8.9 | 74.9* | 7.6 | 15.8 | 12.2
CCC(C)NC(=O)N[C@@H](Cc1ccccc1)C(=O)O (some centres undefined) | 1.6 | -2.3 | 10.6 | -85.3* | -3.1 | 12.6
Cc1cc(N)n2nc(C)c(-c3ccc(Cl)cc3)c2n1 | 14.7 | 7.0 | 0.2 | -19.0 | 0.6 | 2.9
CC(=O)OCC(=O)[C@@]1(O)CC[C@H]2[C@@H]3C[C@H](C)C4=CC(=O)C=C[C@]4(C)[C@H]3[C@@H](O)C[C@@]21C | -12.6 | -7.3 | 29.7 | -10.6 | -8.9 | 77.3*
Cc1ccc(-n2ncc3c(N4CCCC4)ncnc32)c(C)c1 | -176.8 | -84.3 | -161.4 | -0.6 | -29.0 | 2.7
